The results in this text go back to PubChem BioAssay (EPA / NIEHS).

“And” between values parts separate entries of the source, which are not always exact repeats. Equal values may be shown once. Some compounds were tested as several samples or in several runs, with calls that do not always agree. The source made the active and inactive calls. Rule for the calls: active = hit-call score of the fitted dose curve at least 0.9, where 1 is the maximum; inactive = score below 0.9.

In this assay the target is Transcription factor Sp1 (Homo sapiens) (UniProt P08047). The experiment in a line: ATG_Sp1_CIS: Attagene CIS-FACTORIAL HepG2 Assay for human Specificity Protein 1 (Sp1) (AID 2282961). The note with it: HepG2 Sp1 cis-reporter transcription, actives raise or lower the signal. Here is the method: ATG_CIS is a cell-based, multiplexed-readout assay that uses HepG2, a human liver cell line, with measurements taken at 24 hours after chemical dosing in a 24-well plate.ATG_Sp1_CIS is one of 52 assay component(s) measured or calculated from the ATG_CIS assay. It is designed to make measurements of mRNA induction, a form of inducible reporter, as detected with fluorescence intensity signals by Reverse transcription polymerase chain reaction (RT-PCR) and Capillary electrophoresis technology.Data from the assay component ATG_Sp1_CIS was analyzed into 1 assay endpoint. This assay endpoint, ATG_Sp1_CIS, was analyzed with bidirectional fitting relative to DMSO as the negative control and baseline of activity. Using a type of inducible reporter, measures of mRNA for gain or loss-of-signal activity can be used to understand the reporter gene at the transcription factor-level as they relate to the gene SP1. Furthermore, this assay endpoint can be referred to as a primary readout, because this assay has produced multiple assay endpoints where this one serves a reporter gene function. To generalize the intended target to other relatable targets, this assay endpoint is annotated to the dna binding intended target family, where the subfamily is zinc finger.
Sequence of Transcription factor Sp1 (Homo sapiens) (P08047 whole entry, looked up): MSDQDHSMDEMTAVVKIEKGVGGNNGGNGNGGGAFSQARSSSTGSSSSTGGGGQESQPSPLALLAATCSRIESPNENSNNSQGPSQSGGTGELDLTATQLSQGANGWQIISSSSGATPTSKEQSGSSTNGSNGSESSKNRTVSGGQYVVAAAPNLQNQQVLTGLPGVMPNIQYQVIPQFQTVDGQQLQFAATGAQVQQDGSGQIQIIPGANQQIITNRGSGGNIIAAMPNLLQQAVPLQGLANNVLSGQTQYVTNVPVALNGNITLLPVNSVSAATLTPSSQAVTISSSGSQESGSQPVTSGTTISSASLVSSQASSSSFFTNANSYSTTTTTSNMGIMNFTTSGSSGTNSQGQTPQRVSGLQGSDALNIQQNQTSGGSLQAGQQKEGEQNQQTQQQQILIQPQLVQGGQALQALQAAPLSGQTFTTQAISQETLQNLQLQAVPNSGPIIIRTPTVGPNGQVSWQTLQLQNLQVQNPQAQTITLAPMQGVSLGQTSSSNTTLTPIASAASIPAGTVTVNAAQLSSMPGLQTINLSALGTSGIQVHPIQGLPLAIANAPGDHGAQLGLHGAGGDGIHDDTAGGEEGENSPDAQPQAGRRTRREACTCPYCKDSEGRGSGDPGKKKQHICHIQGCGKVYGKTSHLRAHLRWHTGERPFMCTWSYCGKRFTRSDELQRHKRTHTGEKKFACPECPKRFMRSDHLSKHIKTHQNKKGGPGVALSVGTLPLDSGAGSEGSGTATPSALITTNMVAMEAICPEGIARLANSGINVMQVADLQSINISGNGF
Human liver HepG2 cells are transiently transfected with multiple reporter transcription units (MRTUs) in 6-well plates using FuGene 6 reagent (Roche; 3 ml FuGene/1 mg DNA). The MRTU constructs are regulated by a cis-regulating element (promoter). […] A major difference between the CIS and TRANS system is that in CIS activities of endogenous TFs are measured, whereas the TRANS assay evaluates changes in activities of exogenous, chimeric NR-Gal4 proteins. […] At the end of 24 hour incubation, total RNA was isolated using TriZol reagent (Invitrogen). The isolated RNA is then reverse-transcribed using oligo(dT) primer and Mo-MLV reverse transcriptase (Invitrogen) with DNAse I (Ambion) treatment for 30 min. The one-tenth of the produced cDNA was amplified by PCR using Taq DNA polymerase (Invitrogen) and two reporter sequence-specific primers. The PCR products were fluorescently labeled by primer extension with 6-arboxyfluorescein (6-FAM) 5'-labeled reporter sequence-specific primer (2 min at 95 C, 20 s at 68 C and 10 min at 72 C) and these products were digested with 5U of HpaI (New England Biolabs) for 2h at 37 C. The fragments were purified using Qiaquick PCR columns (Qiagen), analyzed on an ABI 3130xL genetic analyzer (Applied Biosystems) with peak positions identified by using a set of X-rhodamine (ROX)-labeled MapMarker1000 molecular weight standards (BioVentures). The raw capillary electrophoresis data was processed using Attagraph software (Attagene).
On to `CCCCOC(=O)C(C)OC(=O)CCC` (stereo not given), for which the outcome was inactive. Same read-out and setting: for `CC(=O)CC(=O)N(C)C` the value was “inactive”. Turning to `C1CCCNCC1`, the outcome was inactive. Same read-out and setting: for `CC(=O)OC(C)(C)C` the value was “inactive”; for `CCCCN(CCCC)CCCCCCN(CCCC)CCCC`, “inactive”. Still for that read-out and setting: to `CC(C)N1C(=O)c2ccccc2C1=O` belongs “inactive”; to `C=CC(C)CCCC(C)(C)O` (stereo not given), “inactive”. Same read-out and setting: to `CC(C)(C)c1ccc(S)cc1` belongs “inactive”; to `CCCCCCCCCCCCCCCCCC(=O)OCCCCCCCCCCCCCC(C)C`, “inactive”; to `CC(C)C(=O)c1ccccc1`, “inactive”. On to `CCCC[N+](C)(CCCC)CCCC`, for which the outcome was inactive. As usually defined, the AC50 is the midpoint of the concentration-response curve, whichever way the signal moves. Consider `O=C(c1ccc(OCCN2CCCCC2)cc1)c1c(-c2ccc(O)cc2)sc2cc(O)ccc12`, for which the result was inactive; the AC50 is 11.1 µM (active) and 16.7 µM (active).

Turning to `CC1=CCC(C(C)(C)O)CC1` (stereo not given), the result was inactive. For the molecule `CCOC(=O)CC1(C)OCC(C)O1` (stereo not given), the call was inactive. Still for that read-out and setting: to `[Na+]` belongs “inactive”.

Consider `COc1ccc(C(C)=O)cc1`, for which the molecule was classed as inactive. As for `[Cl][Dy]([Cl])[Cl]`, the molecule was classed as inactive. In the case of `CC(C)COC(=O)c1ccccc1O`, the molecule was classed as inactive. Same read-out and setting: to `CC(C)(C)c1cccc(O)c1` belongs “inactive”; to `CCCCCCCCOC(C)=O`, “inactive”; to `NNC(=O)OCc1ccccc1`, “inactive”.

In the case of `CC(C)=CC(=O)O`, the molecule was classed as inactive. Still for that read-out and setting: to `CCCCCCCCSCc1cc(C)c(O)c(CSCCCCCCCC)c1` belongs “inactive”. `CC(C)Cc1ccc(C(C)C(=O)O)cc1` (stereo not given): the result was inactive.

For `C=C(C)C(=O)OCCN(C)C`, the molecule was called inactive. Same read-out and setting: to `CN1CCc2cccc3c2[C@H]1Cc1ccc(O)c(O)c1-3` belongs “inactive”; to `CCCCCCCCCO`, “inactive”. Same read-out and setting: to `CC(C)(C)c1cc(CCC(=O)OCCSCCOC(=O)CCc2cc(C(C)(C)C)c(O)c(C(C)(C)C)c2)cc(C(C)(C)C)c1O` belongs “inactive”; to `Nc1ccc(N)c([N+](=O)[O-])c1`, “inactive”; to `C=C(C)C(N)=O`, “inactive”.

As to `C1=COCCC1`, the molecule was called inactive. In the case of `CCC(C)C1CCCCC1=O` (stereo not given), the outcome was inactive. On the same count and under the same terms, to `CCCCCCCCCCCCS` belongs “inactive”; to `NS(=O)(=O)c1cc(C(=O)O)c(NCc2ccco2)cc1Cl`, “inactive”. On the same count and under the same terms, to `OC[C@H]1O[C@@H](O[C@H]2[C@H](O)[C@@H](O)[C@H](O)O[C@@H]2CO)[C@H](O)[C@@H](O)[C@H]1O` belongs “inactive”. In the case of `NC(N)=NC(N)=NCCc1ccccc1`, the result was inactive. Same read-out and setting: to `CCOC(=O)C=Cc1ccccc1` belongs “inactive”.

Turning to `CC(C)=CCCC(C)=CC(=O)O`, the molecule was called inactive.

As for `Nc1cc([N+](=O)[O-])ccc1C(=O)O`, the molecule was classed as inactive.
